In PubChem BioAssay:
Calls of active or inactive are those of the source.

Tests used:
[1] = E. coli DRC41 culture turbidity changes, primary screen, E. coli filamentation inducer project, strain DRC41, OD650, 48 h (AID 1152);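 further: E. coli MC1000 strain DRC41 lacking acrAB efflux pump and sulA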; details: E. coli DRC41 (acrAB sulA), higher = more signal, called active from +8 up or from −8 down
[2] = small-molecule binders of probe aLefty1, primary screen, biochemical, small-molecule microarray, 635/667 nm fluorescence (AID 1153); details: higher = more signal;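 further: score merges spot fluorescence with signal-to-noise ratio from the scanned slide images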
[3] = PSAC antagonists in infected red cells, primary screen, cell-based, P. falciparum Indochina, OD700, 1 h (AID 1154); details: P. falciparum Indochina infected RBC osmotic lysis, higher = more signal, called active from +8 up or from −8 down
[4] = PSAC antagonists in infected red cells, primary screen, cell-based, P. falciparum Indochina, OD700, 2 h (AID 1155);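 further: lysis reports solute entry through the parasite surface anion channel PSAC; channel blockers reduce lysis of infected cells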; details: P. falciparum Indochina infected erythrocytes, osmotic lysis OD700; higher = more signal, called active from +8 up or from −8 down
[5] = osmotic lysis modulators in infected erythrocytes, primary screen, PSAC antagonist project, cell-based, P. falciparum Indochina, OD700, 3 h (AID 1156); details: higher = more signal, called active from +8 up or from −8 down
[6] = PSAC antagonists in infected red cells, primary screen, cell-based, P. falciparum Indochina, OD700, 18 h (AID 1157); details: P. falciparum Indochina infected erythrocytes, osmotic lysis OD700, 18 h; higher = more signal, called active from +8 up or from −8 down
[7] = modulators of S6 phosphorylation in cells, primary screen, cell-based, A549, cytoblot, luminescence, serum-stimulated (AID 1158); details: A549 phospho-S6 cytoblot, 5 h, higher = more signal;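 further: serum-stimulated A549 lung adenocarcinoma cells; signal is phosphorylated S6 detected by cytoblot immunostaining with HRP secondary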
[8] = molecular target: NADPH oxidase 2 (Homo sapiens) (UniProt P04839); assay: NOX2-dependent H2O2 signal modulators, primary screen, NOX inhibitor project, cell-based, HEK293-NOX2, PMA-stimulated, Amplex Red fluorescence (AID 1159); details: 45 min, higher = more signal, called active from +8 up or from −8 down; further: test concentration not given here
Sequence of NADPH oxidase 2 (Homo sapiens) (P04839 whole entry, looked up): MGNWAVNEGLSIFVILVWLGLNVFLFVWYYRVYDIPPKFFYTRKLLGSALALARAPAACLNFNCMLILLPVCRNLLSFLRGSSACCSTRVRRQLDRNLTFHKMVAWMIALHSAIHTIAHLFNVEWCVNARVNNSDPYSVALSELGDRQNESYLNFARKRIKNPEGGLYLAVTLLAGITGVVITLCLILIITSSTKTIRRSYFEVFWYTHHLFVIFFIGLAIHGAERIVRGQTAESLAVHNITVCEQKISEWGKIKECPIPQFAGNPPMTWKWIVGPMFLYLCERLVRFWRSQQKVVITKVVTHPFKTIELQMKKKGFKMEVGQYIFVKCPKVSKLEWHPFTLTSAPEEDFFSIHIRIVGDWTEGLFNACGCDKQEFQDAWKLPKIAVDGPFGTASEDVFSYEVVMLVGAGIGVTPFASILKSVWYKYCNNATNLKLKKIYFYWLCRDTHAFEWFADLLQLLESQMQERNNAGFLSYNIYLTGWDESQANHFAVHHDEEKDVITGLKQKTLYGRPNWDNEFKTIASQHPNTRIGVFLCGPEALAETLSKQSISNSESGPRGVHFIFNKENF

[9] = molecular target: NADPH oxidase 4 (Homo sapiens) (UniProt Q9NPH5); assay: NOX4-dependent H2O2 signal modulators, primary screen, NOX inhibitor project, cell-based, HEK293-NOX4, tetracycline-induced, Amplex Red fluorescence (AID 1160); details: 45 min, higher = more signal, called active from +8 up or from −8 down
Sequence of NADPH oxidase 4 (Homo sapiens) (Q9NPH5 whole entry, looked up): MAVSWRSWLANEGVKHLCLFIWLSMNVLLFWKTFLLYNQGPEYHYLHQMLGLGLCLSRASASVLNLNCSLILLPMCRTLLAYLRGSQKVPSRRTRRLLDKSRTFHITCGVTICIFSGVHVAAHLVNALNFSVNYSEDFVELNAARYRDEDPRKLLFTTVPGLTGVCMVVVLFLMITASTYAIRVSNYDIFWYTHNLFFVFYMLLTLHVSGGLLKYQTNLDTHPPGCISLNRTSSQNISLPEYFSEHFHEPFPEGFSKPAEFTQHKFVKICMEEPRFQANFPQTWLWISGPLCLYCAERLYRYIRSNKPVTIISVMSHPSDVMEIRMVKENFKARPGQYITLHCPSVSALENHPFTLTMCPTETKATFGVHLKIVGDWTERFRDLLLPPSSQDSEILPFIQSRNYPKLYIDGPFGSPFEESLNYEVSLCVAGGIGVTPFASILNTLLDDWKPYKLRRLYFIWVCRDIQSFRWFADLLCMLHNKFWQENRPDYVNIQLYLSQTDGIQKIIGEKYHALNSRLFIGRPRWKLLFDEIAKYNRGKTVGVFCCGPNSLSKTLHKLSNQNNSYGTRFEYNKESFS

[10] = molecular target: NADPH oxidase 5 (Homo sapiens) (UniProt Q96PH1); assay: NOX5-dependent H2O2 signal modulators, primary screen, NOX inhibitor project, cell-based, HEK293-NOX5, Amplex Red fluorescence (AID 1161); details: HEK293-NOX5, ionomycin, 45 min, higher = more signal
Sequence of NADPH oxidase 5 (Homo sapiens) (Q96PH1 whole entry, looked up): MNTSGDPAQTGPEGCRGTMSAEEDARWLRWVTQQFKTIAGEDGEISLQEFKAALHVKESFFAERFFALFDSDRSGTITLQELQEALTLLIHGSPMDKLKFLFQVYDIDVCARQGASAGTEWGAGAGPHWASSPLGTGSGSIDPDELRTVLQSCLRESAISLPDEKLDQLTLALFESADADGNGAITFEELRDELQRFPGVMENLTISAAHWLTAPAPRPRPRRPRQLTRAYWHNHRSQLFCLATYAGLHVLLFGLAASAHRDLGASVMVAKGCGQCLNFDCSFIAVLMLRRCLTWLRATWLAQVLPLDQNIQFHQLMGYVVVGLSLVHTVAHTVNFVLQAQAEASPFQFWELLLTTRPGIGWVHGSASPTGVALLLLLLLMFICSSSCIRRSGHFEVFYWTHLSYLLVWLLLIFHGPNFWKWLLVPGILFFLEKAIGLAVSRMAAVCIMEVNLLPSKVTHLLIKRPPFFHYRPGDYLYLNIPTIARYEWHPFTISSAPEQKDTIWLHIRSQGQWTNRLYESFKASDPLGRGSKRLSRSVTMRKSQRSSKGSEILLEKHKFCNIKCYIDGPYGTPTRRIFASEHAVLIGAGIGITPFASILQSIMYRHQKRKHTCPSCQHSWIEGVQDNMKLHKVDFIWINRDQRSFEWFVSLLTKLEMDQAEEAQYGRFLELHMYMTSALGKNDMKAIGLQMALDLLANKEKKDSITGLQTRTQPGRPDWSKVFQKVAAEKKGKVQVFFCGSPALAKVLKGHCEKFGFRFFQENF

SMILES	z-score [1]	composite z-score [2]	z-score [3]	z-score [4]	z-score [5]	z-score [6]	z-score [7]	z-score [8]	z-score [9]	z-score [10]
CCN1C(C)=C(C(=O)OC)[C@@H](c2ccccc2)N2C(=O)[C@@]3(C(=O)OC)O[C@@]12[C@@H]1C(=O)CCC[C@@H]13	-0.128 (inactive)	-0.0518	0.732 (inactive)	-0.69 (inactive)	1.56 (inactive)	-1.11 (inactive)	0.641	0.715 (inactive)	1.11 (inactive)	0.25
Cc1ccc(S[C@]2(C(=O)NCCCN(C)C)CC(=O)N(C3CCCCC3)[C@@H]2c2ccc(CO)cc2I)cc1	1.16 (inactive)	0.0919	14 (active)	1.35 (inactive)	1.39 (inactive)	-1.07 (inactive)	1.72	-4.81 (inactive)	-1.42 (inactive)	0.549
CO[C@H]1COC(=O)[C@H](CCSC)NC(=O)CC=C[C@@H](C)COC(=O)[C@@H](OCc2ccccc2)C=C[C@@H]1C	-0.332 (inactive)	-0.109	-0.349 (inactive)	0.238 (inactive)	0.04 (inactive)	-0.236 (inactive)	0.182	1.65 (inactive)	-1.43 (inactive)	0.00807
COc1cccc([C@H]2N[C@H](C(=O)O)CC[C@@H]2C)c1	0.669 (inactive)	-0.23	1.09 (inactive)	0.0208 (inactive)	0.269 (inactive)	-1.06 (inactive)	3.05	0.0263 (inactive)	-0.557 (inactive)	0.125
O=C(CS)NCCCCCNC(=O)[C@H]1C[C@H]2C(=O)N3CCC[C@H]3C(=O)N2[C@H]1c1ccc(O)cc1	1.65 (inactive)	0.357	2.68 (inactive)	-0.856 (inactive)	-2.55 (inactive)	-1.63 (inactive)	1.24	0.274 (inactive)	0.00663 (inactive)	0.214
C=C(COC)/C(=C/C[C@@H](OC(=O)c1ccncc1)c1ccc(OCCO)cc1)c1cc(C(=O)OC)ccc1OC	2.31 (inactive)	0.0686	14.6 (active)	0.629 (inactive)	1.35 (inactive)	-1.53 (inactive)	0.866	1.98 (inactive)	2.24 (inactive)	-0.63
CC(=O)NCCCC[C@@H]1NC(=O)[C@H]2C[C@@H](C(=O)NCCCCCCN(C)C)[C@@H](c3cccc(OCCO)c3)N2C1=O	-0.179 (inactive)	0.257	2.81 (inactive)	0.461 (inactive)	1.25 (inactive)	0.376 (inactive)	0.317	0.779 (inactive)	0.301 (inactive)	1.44
C=C(CCCC)/C(=C/C[C@@H](OC(=O)c1ccncc1)c1ccc(CO)o1)c1cnc2ccccc2c1	0.583 (inactive)	0.569	7.06 (inactive)	0.843 (inactive)	1.17 (inactive)	0.0867 (inactive)	-0.349	0.194 (inactive)	-0.546 (inactive)	-0.634
COc1cc([C@@H]2N[C@H](C(=O)O)Cc3c2[nH]c2ccccc32)cc(OC)c1OC	0.441 (inactive)	-0.324	0.604 (inactive)	0.321 (inactive)	0.665 (inactive)	0.198 (inactive)	0.172	2.14 (inactive)	-0.0815 (inactive)	-1.1
COC(=O)[C@@]1(Cc2ccc(OC)cc2)[C@H]2c3cc(C(=O)N(C)C)n(Cc4ccc(C)c(F)c4F)c3C[C@H]2CN1C(=O)c1ccccc1	-1.37 (inactive)	0.187	1.76 (inactive)	-0.0758 (inactive)	0.571 (inactive)	0.788 (inactive)	0.0141	-0.795 (inactive)	-0.522 (inactive)	3.23
CC(c1ccccc1)C(O)C1C=CC2C(=O)N(C)C(=O)C2N1N(c1ccccc1)c1ccccc1 (stereo not given)	-1.04 (inactive)	0.391	1.02 (inactive)	0.386 (inactive)	0.625 (inactive)	0.777 (inactive)	-0.987	-0.735 (inactive)	-0.411 (inactive)	-0.649
CCOC(=O)C[C@H]1[C@H](OC(=O)c2cc3ccccc3oc2=O)[C@@H](NC(=O)c2ccc3ccccc3c2)c2cc(OCCCO)ccc2N1C(=O)c1ccc2ccccc2n1	2.1 (inactive)	0.19	11.1 (active)	1.42 (inactive)	0.865 (inactive)	0.868 (inactive)	0.63	0.985 (inactive)	0.873 (inactive)	2.17
C/C(=N\O)C(=O)NCCCCCNC(=O)OCc1ccccc1	1.93 (inactive)	-0.194	15.4 (active)	2.09 (inactive)	-0.222 (inactive)	0.501 (inactive)	-0.246	-0.459 (inactive)	0.0531 (inactive)	-0.588
C[N+](C)(C)CCCCNC(=O)[C@@H]1C[C@@H]2C(=O)N3CCC[C@H]3C(=O)N2[C@@H]1c1cccc(OCCO)c1	1.25 (inactive)	0.14	2.9 (inactive)	-0.732 (inactive)	-2.56 (inactive)	-2.13 (inactive)	0.326	-1.42 (inactive)	-0.183 (inactive)	-0.87
Cc1ccc(S[C@]2(C(=O)O)CC(=O)N(Cc3cc(C(F)(F)F)cc(C(F)(F)F)c3)[C@@H]2c2ccc(CO)cc2I)cc1	0.367 (inactive)	0.26	5.86 (inactive)	0.877 (inactive)	1.03 (inactive)	0.522 (inactive)	0.243	1.75 (inactive)	-2.5 (inactive)	0.547
O=C(NCc1ccccc1)[C@@]1(CCS(=O)(=O)c2ccccc2)COC(c2ccc(OCCCO)cc2)=N1	2.13 (inactive)	0.715	30.4 (active)	25.8 (active)	3.7 (inactive)	5.53 (inactive)	2.54	-2.26 (inactive)	-0.0883 (inactive)	-2.24
C=CCC(OC(C)=O)[C@@H]1[C@@H](N(Cc2ccc(-c3ccccc3)cc2)C(=O)c2ccc(C)cc2)c2cc(OCCCO)ccc2N1C(=O)c1ccc(-c2ccccc2)cc1 (stereo not given in full)	2.2 (inactive)	-0.0583	0.267 (inactive)	-0.576 (inactive)	-1.07 (inactive)	-0.888 (inactive)	1.05	-0.366 (inactive)	0.639 (inactive)	1.05
N#Cc1ccc(NN2C(C(O)CCc3ccccc3)C=CC3C(=O)N(c4ccccc4)C(=O)C32)cc1 (stereo not given)	-0.487 (inactive)	0.272	11.9 (active)	1.44 (inactive)	0.712 (inactive)	-0.864 (inactive)	0.843	-2.47 (inactive)	-3.59 (inactive)	-1.41
COC(=O)[C@H]1[C@@H]2COc3ccccc3[C@H]2N[C@H]1C(=O)OC	0.896 (inactive)	-0.0046	0.262 (inactive)	-0.122 (inactive)	-0.406 (inactive)	-0.21 (inactive)	0.12	-2.88 (inactive)	0.28 (inactive)	-1.9
CC(C)CN1C(=O)[C@@]2(Cc3ccccc31)c1ccccc1C(=O)N(C1CCCCC1)[C@H]2c1ccc(CO)cc1	1.83 (inactive)	-0.101	0.838 (inactive)	-0.528 (inactive)	-0.0544 (inactive)	-1.24 (inactive)	2.22	-0.236 (inactive)	-1.31 (inactive)	0.441
CCCC[C@H]1OB(O)C[C@H]2C1=C(COC)C[C@H]1C(=O)N(Cc3ccccc3)C(=O)[C@H]12	2.78 (inactive)	-0.0969	1.14 (inactive)	-1.1 (inactive)	0.223 (inactive)	-2 (inactive)	0.932	0.034 (inactive)	0.811 (inactive)	1.37
C=CC[C@]1(C(=O)N2CCCCC2)N=C(c2ccc(OCCCO)cc2)O[C@H]1c1ccccc1N=[N+]=[N-]	0.297 (inactive)	0.707	35.8 (active)	31.6 (active)	4.43 (inactive)	8.93 (active)	0.0944	-1.88 (inactive)	0.898 (inactive)	-0.971
Cc1ccc(S[C@]2(C(=O)NC(C)C)CC(=O)N(Cc3cc(C(F)(F)F)cc(C(F)(F)F)c3)[C@@H]2c2ccc(CO)cc2I)cc1	0.191 (inactive)	-0.136	3.22 (inactive)	0.504 (inactive)	-0.365 (inactive)	0.132 (inactive)	-0.398	1.57 (inactive)	-1.07 (inactive)	2.23
C=CC[C@]1(C(=O)O)N=C(c2ccc(OCCCO)cc2)O[C@H]1c1ccccc1N=[N+]=[N-]	1.76 (inactive)	0.0299	32.9 (active)	29.4 (active)	3.38 (inactive)	9.45 (active)	0.883	-1.53 (inactive)	0.823 (inactive)	-0.199
C=C(COC)/C(=C/C[C@@H](OC(C)=O)c1cccc(OCCO)c1)c1cc(C(=O)OC)ccc1OC	1.37 (inactive)	0.0319	15.7 (active)	0.098 (inactive)	0.363 (inactive)	-1.44 (inactive)	-0.316	1.51 (inactive)	1.28 (inactive)	-1.1
